Results from paper PMC7862700, “An all-to-all approach to the identification of sequence-specific readers for epigenetic DNA modifications on cytosine”.

What was measured:
Experiment in all cases: DAPPL (digital affinity profiling via proximity ligation, sequencing); 10 mM Tris-HCl pH 7.5, 50 mM NaCl, 1 mM DTT, 4% glycerol, room temperature, 30 min; GST-TFs on glutathione beads, 16-mer random dsDNA library, 0.1% formaldehyde crosslink after washing; high values mean tight binding
FLI1 = target: T1, FLI1 (Homo sapiens, UniProt Q01543 1-452); settings: protein: recombinant; tags: N-terminal GST; dsDNA, one strand shown
T1 sequence: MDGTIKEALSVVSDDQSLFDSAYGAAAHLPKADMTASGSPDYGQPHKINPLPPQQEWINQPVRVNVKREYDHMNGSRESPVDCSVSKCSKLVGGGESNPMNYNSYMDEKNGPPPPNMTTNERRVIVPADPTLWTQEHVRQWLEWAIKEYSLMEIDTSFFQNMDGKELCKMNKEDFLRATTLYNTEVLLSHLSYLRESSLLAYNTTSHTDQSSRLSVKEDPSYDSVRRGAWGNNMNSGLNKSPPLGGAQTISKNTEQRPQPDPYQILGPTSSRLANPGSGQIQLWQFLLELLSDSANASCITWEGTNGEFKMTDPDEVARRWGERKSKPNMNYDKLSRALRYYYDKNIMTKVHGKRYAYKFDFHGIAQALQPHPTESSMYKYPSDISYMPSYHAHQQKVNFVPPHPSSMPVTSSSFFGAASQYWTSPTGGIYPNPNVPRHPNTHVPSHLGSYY
Procedure, shortened: (§1)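 Pools of DNA-barcoded human transcription factors, expressed in yeast as GST fusions on glutathione beads and combined with a tag-only sample, were incubated with 200 nmole of a 16-mer random double-stranded DNA library. Incubation took 30 min at room temperature in Tris/NaCl/DTT/glycerol buffer and was followed by washing, 0.1% formaldehyde crosslinking, proximity ligation (BsaI/T4 ligase, 1 h, 37 °C), PCR amplification and sequencing on an Illumina NextSeq500. Binding signal is the ratio of a hexamer's read frequency for a factor to its frequency for the tag-only sample.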

ELK1 = target: T2, ELK1 (Homo sapiens, UniProt P19419 1-428); settings: protein: recombinant; tags: N-terminal GST; dsDNA, one strand shown
T2 sequence: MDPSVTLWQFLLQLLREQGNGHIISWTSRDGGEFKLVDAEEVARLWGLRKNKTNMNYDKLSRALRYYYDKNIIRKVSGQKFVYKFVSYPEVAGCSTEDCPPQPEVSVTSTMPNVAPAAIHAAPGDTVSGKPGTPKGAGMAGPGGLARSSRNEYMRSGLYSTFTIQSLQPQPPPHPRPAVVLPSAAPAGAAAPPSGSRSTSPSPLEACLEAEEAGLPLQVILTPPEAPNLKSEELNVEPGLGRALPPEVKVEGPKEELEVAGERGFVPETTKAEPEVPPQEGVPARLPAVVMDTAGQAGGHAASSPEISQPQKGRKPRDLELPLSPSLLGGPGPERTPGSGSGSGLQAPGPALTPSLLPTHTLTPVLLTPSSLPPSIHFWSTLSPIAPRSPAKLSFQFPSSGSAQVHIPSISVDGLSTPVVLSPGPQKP
Procedure, shortened: as §1

GABPA = target: T3, GABPA (Homo sapiens, UniProt Q06546 1-454); settings: protein: recombinant; tags: N-terminal GST; dsDNA, one strand shown
T3 sequence: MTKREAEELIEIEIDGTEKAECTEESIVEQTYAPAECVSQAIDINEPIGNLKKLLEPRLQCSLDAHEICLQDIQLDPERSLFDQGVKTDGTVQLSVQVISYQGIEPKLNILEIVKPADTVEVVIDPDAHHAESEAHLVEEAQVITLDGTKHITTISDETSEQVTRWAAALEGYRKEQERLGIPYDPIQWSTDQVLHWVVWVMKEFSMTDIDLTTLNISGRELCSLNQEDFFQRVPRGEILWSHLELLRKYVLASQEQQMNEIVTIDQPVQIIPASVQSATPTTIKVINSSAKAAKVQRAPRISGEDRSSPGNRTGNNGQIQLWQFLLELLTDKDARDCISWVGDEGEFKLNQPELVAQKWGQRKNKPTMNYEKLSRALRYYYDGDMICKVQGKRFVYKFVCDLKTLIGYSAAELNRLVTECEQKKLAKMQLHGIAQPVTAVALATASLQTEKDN
Procedure, shortened: as §1

ERG = target: T4, ERG (Homo sapiens, UniProt P11308 1-479); settings: protein: recombinant; tags: N-terminal GST; dsDNA, one strand shown
T4 sequence: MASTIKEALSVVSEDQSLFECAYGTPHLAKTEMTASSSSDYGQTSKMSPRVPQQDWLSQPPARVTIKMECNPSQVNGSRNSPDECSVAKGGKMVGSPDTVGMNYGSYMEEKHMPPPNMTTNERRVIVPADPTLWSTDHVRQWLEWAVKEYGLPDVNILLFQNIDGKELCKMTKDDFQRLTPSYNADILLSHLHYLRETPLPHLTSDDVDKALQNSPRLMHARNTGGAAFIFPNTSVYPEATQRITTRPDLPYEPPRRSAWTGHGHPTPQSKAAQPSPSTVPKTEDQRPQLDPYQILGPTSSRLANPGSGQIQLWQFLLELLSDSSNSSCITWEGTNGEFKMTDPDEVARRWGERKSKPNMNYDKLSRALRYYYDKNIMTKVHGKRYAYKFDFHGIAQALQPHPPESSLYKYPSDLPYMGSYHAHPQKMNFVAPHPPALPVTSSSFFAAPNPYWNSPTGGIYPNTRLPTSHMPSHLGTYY
Procedure, shortened: as §1

ELF1 = ELF1 (Homo sapiens, UniProt P32519 1-619); settings: protein: recombinant; tags: N-terminal GST; dsDNA, one strand shown
ELF1, sequence (P32519 whole entry): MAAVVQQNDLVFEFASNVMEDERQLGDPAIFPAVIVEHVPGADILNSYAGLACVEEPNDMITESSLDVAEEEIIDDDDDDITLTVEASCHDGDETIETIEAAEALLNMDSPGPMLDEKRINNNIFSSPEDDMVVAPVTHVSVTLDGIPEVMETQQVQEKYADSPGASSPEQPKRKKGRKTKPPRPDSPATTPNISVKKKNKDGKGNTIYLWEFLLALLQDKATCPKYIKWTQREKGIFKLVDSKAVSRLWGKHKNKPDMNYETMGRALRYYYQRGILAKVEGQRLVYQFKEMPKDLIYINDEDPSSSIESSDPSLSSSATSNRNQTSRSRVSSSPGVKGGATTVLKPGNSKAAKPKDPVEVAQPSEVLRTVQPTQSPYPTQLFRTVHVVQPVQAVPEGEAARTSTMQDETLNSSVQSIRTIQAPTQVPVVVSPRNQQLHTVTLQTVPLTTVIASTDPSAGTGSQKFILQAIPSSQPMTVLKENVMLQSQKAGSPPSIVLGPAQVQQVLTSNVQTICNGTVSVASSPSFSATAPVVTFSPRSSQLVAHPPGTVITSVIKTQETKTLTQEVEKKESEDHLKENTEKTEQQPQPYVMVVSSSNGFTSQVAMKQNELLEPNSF
Procedure, shortened: as §1

EHF = target: T5, EHF (Homo sapiens, UniProt Q9NZC4 1-300); settings: protein: recombinant; tags: N-terminal GST; dsDNA, one strand shown
T5 sequence: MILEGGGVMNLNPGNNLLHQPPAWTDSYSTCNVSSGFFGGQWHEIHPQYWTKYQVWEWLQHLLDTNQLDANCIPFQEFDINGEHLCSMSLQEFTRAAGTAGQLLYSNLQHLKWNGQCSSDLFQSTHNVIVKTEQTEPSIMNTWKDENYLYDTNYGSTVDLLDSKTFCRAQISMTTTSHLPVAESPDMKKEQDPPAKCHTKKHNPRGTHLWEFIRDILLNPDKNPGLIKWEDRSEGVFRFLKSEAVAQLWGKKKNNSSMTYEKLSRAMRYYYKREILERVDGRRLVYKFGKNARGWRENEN
Procedure, shortened: as §1

SPI1 = SPI1 (Homo sapiens, UniProt P17947 1-270); settings: protein: recombinant; tags: N-terminal GST; dsDNA, one strand shown
Procedure, shortened: as §1

SPIB = SPIB (Homo sapiens, UniProt Q01892 1-262); settings: protein: recombinant; tags: N-terminal GST; dsDNA, one strand shown
SPIB, sequence (Q01892 whole entry): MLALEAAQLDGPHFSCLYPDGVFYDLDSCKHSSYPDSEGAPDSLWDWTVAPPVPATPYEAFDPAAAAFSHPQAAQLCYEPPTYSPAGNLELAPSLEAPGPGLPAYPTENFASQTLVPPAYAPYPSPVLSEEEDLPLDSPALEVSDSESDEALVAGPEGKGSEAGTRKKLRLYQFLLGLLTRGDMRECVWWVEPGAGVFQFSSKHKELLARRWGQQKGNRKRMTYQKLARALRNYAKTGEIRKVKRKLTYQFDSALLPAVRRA
Procedure, shortened: as §1

ELK3 = target: T6, ELK3 (Homo sapiens, UniProt P41970 1-407); settings: protein: recombinant; tags: N-terminal GST; dsDNA, one strand shown
T6 sequence: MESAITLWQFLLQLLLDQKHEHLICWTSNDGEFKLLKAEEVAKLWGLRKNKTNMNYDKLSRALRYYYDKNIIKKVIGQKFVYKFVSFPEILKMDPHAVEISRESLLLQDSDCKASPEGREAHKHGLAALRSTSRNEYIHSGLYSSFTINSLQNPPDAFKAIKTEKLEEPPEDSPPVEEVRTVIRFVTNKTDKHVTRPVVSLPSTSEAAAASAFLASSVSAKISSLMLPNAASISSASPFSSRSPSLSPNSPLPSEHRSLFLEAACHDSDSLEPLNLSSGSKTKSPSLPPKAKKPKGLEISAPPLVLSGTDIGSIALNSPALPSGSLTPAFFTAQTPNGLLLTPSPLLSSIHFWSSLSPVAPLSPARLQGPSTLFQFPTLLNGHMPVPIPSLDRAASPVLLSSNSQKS
Procedure, shortened: as §1

FEV = target: T7, FEV (Homo sapiens, UniProt Q99581 1-238); settings: protein: recombinant; tags: N-terminal GST; dsDNA, one strand shown
T7 sequence: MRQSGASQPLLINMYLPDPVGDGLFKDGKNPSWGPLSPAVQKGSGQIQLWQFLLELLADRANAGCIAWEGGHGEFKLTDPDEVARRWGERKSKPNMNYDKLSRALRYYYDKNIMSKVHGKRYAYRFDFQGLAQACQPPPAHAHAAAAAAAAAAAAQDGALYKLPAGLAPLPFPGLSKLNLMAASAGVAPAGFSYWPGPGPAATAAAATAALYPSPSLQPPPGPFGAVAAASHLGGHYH
Procedure, shortened: as §1

ETV5 = ETV5 (Homo sapiens, UniProt P41161 1-510); settings: protein: recombinant; tags: N-terminal GST; dsDNA, one strand shown
ETV5, sequence (P41161 whole entry): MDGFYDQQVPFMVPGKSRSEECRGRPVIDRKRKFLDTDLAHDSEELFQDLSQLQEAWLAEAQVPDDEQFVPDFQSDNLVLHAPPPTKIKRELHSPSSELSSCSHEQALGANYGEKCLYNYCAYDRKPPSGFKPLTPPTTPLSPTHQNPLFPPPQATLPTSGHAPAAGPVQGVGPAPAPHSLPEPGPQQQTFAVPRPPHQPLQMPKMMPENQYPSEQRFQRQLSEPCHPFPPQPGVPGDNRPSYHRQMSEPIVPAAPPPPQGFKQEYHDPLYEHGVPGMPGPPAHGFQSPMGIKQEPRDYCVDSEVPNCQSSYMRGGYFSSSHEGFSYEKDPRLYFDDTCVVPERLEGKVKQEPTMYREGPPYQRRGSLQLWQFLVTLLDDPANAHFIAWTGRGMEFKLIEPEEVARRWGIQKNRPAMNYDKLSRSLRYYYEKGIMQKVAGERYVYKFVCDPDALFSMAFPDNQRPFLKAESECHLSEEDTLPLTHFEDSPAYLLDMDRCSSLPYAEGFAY
Procedure, shortened: as §1

HSF1 = HSF1 (Homo sapiens, UniProt Q00613 1-529); settings: protein: recombinant; tags: N-terminal GST; chain copies: 3; dsDNA, one strand shown
HSF1, sequence (Q00613 whole entry): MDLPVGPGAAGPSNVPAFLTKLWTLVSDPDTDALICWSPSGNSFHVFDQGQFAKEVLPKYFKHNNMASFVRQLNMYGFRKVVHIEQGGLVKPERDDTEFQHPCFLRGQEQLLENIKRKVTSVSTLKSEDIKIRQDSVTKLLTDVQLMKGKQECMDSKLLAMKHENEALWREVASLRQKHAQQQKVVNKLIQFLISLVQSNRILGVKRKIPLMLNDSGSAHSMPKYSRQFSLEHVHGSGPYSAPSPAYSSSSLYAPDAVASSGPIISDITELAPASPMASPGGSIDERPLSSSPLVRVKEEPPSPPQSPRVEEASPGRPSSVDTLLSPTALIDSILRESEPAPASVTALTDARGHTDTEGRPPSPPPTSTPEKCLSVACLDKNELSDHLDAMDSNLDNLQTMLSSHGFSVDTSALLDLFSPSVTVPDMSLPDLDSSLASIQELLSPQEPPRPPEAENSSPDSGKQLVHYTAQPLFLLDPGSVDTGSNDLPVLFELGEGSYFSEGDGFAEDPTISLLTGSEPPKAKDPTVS
Procedure, shortened: as §1

SPIC = target: T8, SPIC (Homo sapiens, UniProt Q8N5J4 1-248); settings: protein: recombinant; tags: N-terminal GST; dsDNA, one strand shown
T8 sequence: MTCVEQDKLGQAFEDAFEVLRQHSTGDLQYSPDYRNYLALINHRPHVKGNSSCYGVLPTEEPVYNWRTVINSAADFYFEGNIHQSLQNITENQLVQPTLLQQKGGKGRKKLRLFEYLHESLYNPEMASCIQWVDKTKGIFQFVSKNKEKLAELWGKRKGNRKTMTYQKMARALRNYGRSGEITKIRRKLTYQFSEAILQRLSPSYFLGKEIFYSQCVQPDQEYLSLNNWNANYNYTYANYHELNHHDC
Procedure, shortened: as §1

ELF4 = ELF4 (Homo sapiens, UniProt Q99607 1-663); settings: protein: recombinant; tags: N-terminal GST; dsDNA, one strand shown
ELF4, sequence (Q99607 whole entry): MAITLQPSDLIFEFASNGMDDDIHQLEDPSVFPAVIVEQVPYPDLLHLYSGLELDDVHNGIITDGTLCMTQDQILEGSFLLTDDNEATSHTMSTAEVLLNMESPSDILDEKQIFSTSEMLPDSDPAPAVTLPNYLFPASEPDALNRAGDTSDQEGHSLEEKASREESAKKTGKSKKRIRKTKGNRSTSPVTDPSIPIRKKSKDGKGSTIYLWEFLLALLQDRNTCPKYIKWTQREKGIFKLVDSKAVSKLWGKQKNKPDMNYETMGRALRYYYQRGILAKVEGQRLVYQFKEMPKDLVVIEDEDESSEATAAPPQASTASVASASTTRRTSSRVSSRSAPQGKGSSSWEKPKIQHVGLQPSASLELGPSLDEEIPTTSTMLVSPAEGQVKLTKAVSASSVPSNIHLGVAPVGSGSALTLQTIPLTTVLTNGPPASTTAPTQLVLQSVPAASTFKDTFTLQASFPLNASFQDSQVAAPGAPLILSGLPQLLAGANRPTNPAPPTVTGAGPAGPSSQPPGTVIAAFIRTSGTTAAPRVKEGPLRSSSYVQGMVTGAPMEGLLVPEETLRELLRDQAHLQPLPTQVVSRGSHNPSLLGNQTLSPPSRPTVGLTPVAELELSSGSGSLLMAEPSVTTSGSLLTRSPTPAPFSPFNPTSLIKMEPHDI
Procedure, shortened: as §1

ELK4 = target: T9, ELK4 (Homo sapiens, UniProt P28324-2 1-405); settings: protein: recombinant; tags: N-terminal GST; dsDNA, one strand shown
T9 sequence: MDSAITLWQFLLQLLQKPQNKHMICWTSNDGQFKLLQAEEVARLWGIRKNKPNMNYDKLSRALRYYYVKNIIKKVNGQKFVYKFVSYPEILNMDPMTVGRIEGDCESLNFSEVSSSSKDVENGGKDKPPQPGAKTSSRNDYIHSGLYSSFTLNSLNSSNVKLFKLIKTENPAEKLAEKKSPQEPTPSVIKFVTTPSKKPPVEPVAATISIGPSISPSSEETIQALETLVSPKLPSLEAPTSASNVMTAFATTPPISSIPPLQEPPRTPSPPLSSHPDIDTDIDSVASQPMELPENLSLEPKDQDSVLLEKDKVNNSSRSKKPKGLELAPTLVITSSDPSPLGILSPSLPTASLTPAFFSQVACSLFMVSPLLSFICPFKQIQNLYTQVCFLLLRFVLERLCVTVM
Procedure, shortened: as §1

ETV2 = target: T10, ETV2 (Homo sapiens, UniProt O00321 1-342); settings: protein: recombinant; tags: N-terminal GST; dsDNA, one strand shown
T10 sequence: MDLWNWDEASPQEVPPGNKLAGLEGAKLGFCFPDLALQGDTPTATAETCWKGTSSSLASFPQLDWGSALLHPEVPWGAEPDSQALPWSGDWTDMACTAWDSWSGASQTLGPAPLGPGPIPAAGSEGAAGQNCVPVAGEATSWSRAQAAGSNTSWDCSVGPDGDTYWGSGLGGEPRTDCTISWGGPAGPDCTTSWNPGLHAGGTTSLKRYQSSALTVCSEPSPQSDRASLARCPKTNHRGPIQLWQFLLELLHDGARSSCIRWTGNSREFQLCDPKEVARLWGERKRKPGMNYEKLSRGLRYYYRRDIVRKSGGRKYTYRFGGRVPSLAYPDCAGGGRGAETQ
Procedure, shortened: as §1

ELF3 = target: T11, ELF3 (Homo sapiens, UniProt P78545 1-371); settings: protein: recombinant; tags: N-terminal GST; dsDNA, one strand shown
T11 sequence: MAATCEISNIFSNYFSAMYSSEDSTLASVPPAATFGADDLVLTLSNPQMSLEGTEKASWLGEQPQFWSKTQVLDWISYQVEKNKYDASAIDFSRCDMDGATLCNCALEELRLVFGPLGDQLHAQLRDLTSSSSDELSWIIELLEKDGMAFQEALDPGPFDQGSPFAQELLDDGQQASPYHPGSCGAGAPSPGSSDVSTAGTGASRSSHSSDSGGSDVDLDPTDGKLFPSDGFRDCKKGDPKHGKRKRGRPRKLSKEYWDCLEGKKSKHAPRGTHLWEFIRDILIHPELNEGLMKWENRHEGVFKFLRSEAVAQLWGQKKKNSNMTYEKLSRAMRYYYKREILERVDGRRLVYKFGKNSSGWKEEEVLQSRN
Procedure, shortened: as §1

CRX = CRX (Homo sapiens, UniProt O43186 1-299); settings: protein: recombinant; tags: N-terminal GST; dsDNA, one strand shown
CRX, sequence (O43186 whole entry): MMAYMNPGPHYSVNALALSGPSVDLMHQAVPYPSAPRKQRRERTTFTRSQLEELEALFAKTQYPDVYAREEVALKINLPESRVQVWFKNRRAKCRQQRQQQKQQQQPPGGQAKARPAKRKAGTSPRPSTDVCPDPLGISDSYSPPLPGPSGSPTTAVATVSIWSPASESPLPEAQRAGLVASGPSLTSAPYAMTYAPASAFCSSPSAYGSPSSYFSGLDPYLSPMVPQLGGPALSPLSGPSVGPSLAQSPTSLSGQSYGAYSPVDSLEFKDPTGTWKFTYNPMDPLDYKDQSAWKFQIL
Procedure, shortened: as §1

ETV1 = ETV1 (Homo sapiens, UniProt P50549 1-477); settings: protein: recombinant; tags: N-terminal GST; dsDNA, one strand shown
ETV1, sequence (P50549 whole entry): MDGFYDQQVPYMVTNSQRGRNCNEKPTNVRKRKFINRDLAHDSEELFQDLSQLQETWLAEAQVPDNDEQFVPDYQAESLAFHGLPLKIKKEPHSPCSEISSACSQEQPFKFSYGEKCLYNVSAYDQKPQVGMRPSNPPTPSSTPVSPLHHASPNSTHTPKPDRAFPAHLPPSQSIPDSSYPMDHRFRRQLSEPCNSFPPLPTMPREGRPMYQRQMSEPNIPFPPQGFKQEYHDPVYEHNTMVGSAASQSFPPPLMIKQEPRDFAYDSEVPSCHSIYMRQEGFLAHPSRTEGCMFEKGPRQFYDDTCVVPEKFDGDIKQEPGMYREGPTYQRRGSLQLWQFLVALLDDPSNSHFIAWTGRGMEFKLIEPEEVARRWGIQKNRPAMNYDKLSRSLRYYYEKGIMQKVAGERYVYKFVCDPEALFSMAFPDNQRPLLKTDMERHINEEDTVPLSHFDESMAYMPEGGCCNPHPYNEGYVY
Procedure, shortened: as §1

CTTAGT
binding signal (FLI1): 1.17 fold enrichment (6-mer frequency, TF over GST control) | binding signal (ELK1): 1.17 fold enrichment (6-mer frequency, TF over GST control) | binding signal (GABPA): 1.2 fold enrichment (6-mer frequency, TF over GST control) | binding signal (ERG): 1.18 fold enrichment (6-mer frequency, TF over GST control) | binding signal (ELF1): 1.25 fold enrichment (6-mer frequency, TF over GST control) | binding signal (EHF): 1.22 fold enrichment (6-mer frequency, TF over GST control) | binding signal (SPI1): 1.07 fold enrichment (6-mer frequency, TF over GST control) | binding signal (SPIB): 1.19 fold enrichment (6-mer frequency, TF over GST control) | binding signal (ELK3): 1.19 fold enrichment (6-mer frequency, TF over GST control) | binding signal (FEV): 1.13 fold enrichment (6-mer frequency, TF over GST control) | binding signal (ETV5): 1.3 fold enrichment (6-mer frequency, TF over GST control) | binding signal (HSF1): 1.49 fold enrichment (6-mer frequency, TF over GST control) | binding signal (SPIC): 1.09 fold enrichment (6-mer frequency, TF over GST control) | binding signal (ELF4): 1.26 fold enrichment (6-mer frequency, TF over GST control) | binding signal (ELK4): 1.12 fold enrichment (6-mer frequency, TF over GST control) | binding signal (ETV2): 1.06 fold enrichment (6-mer frequency, TF over GST control) | binding signal (ELF3): 1.18 fold enrichment (6-mer frequency, TF over GST control) | binding signal (CRX): 1.98 fold enrichment (6-mer frequency, TF over GST control) | binding signal (ETV1): 1.17 fold enrichment (6-mer frequency, TF over GST control)
